Measurements published in PubChem BioAssay AID1159580 (chemical genetic matrix, 2015).
The whole screen tested about 5,500 compounds, of which about 2,000 (36%) were called active. Another 18% or so got no clear call; they are omitted. No stated cut-off is given here; in the data, active means normalized growth mostly below about 0.91 (no sharp cut-off); inconclusive means no clear call, values can overlap the other calls; inactive means mostly above about 0.92. Some of the results follow.

Test: chemical genetic growth profiling, strain panel (AID 1159580);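 further: tested at 20 µM; growth read once vehicle control cultures reached saturation at 30 °C; 1 = growth at the plate median or of vehicle wells; lower values mean less growth of the strain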
Conditions: S. cerevisiae deletion strains, growth OD
[1] = locus YAR019C, strain CDC15, hits give low values
[2] = locus YBL105C, strain PKC1, hits give low values
[3] = locus YBR135W, strain CKS1, hits give low values
[4] = locus YBR136W, strain MEC1, hits give low values
[5] = locus YBR160W, strain CDC28, hits give low values
[6] = locus YDL017W, strain CDC7, hits give low values
[7] = locus YDL028C, strain MPS1, hits give low values
[8] = locus YDL101C, strain DUN1, hits give low values
[9] = locus YDL108W, strain KIN28, hits give low values
[10] = locus YDL132W, strain cdc53, hits give low values
[11] = locus YDL214C, strain PRR2, hits give low values
[12] = locus YDR052C, strain DBF4, hits give low values
[13] = locus YDR054C, strain cdc34, hits give low values
[14] = locus YDR226W, strain ADK1, hits give low values
[15] = locus YDR477W, strain SNF1, hits give low values
[16] = locus YER123W, strain YCK3, hits give low values
[17] = locus YER133W, strain GLC7, hits give low values
[18] = locus YFL009W, strain cdc4, hits give low values
[19] = locus YFL029C, strain CAK1, hits give low values
[20] = locus YFR003C, strain YPI1, hits give low values
[21] = locus YFR019W, strain FAB1, hits give low values
[22] = locus YFR028C, strain CDC14, hits give low values
[23] = locus YGR040W, strain KSS1, hits give low values
[24] = locus YGR052W, strain FMP48, hits give low values
[25] = locus YGR092W, strain DBF2, hits give low values
[26] = locus YHR030C, strain SLT2, hits give low values
[27] = locus YHR079C, strain IRE1, hits give low values
[28] = locus YHR082C, strain KSP1, hits give low values
[29] = locus YHR205W, strain SCH9, hits give low values
[30] = locus YIL147C, strain SLN1, hits give low values
[31] = locus YJL095W, strain BCK1, hits give low values
[32] = locus YJL128C, strain PBS2, hits give low values
[33] = locus YJL157C, strain FAR1, hits give low values
[34] = locus YJR016C, strain ILV3, hits give low values
[35] = locus YJR066W, strain TOR1 (second series), hits give low values
[36] = locus YJR066W, strain TOR1, hits give low values
[37] = locus YKL048C, strain ELM1, hits give low values
[38] = locus YKL067W, strain YNK1, hits give low values
[39] = locus YKL101W, strain HSL1, hits give low values
[40] = locus YKL193C, strain SDS22, hits give low values
[41] = locus YKL203C, strain TOR2, hits give low values
[42] = locus YLR113W, strain HOG1, hits give low values
[43] = locus YLR133W, strain CKI1, hits give low values
[44] = locus YLR403W, strain SFP1, hits give low values
[45] = locus YML070W, strain DAK1, hits give low values
[46] = locus YMR001C, strain CDC5, hits give low values
[47] = locus YMR205C, strain PFK2 (second series), hits give low values
[48] = locus YMR277W, strain FCP1, hits give low values
[49] = locus YNL006W, strain LST8, hits give low values
[50] = locus YNL020C, strain ARK1, hits give low values
[51] = locus YNL161W, strain CBK1, hits give low values
[52] = locus YNL183C, strain NPR1, hits give low values
[53] = locus YNL207W, strain RIO2, hits give low values
[54] = locus YNL222W, strain SSU72, hits give low values
[55] = locus YNL307C, strain MCK1 (second series), hits give low values
[56] = locus YOL078W, strain AVO1, hits give low values
[57] = locus YOL136C, strain PFK27, hits give low values
[58] = locus YOR061W, strain CKA2, hits give low values
[59] = locus YOR119C, strain RIO1, hits give low values
[60] = locus YOR231W, strain MKK1, hits give low values
[61] = locus YOR329C, strain SCD5, hits give low values
[62] = locus YPL031C, strain PHO85, hits give low values
[63] = locus YPL153C, strain RAD53, hits give low values
[64] = locus YPL204W, strain HRR25, hits give low values
[65] = locus YPL209C, strain IPL1, hits give low values
[66] = locus YPL256C, strain CLN2, hits give low values
[67] = locus YPR025C, strain CCL1, hits give low values
[68] = locus YPR106W, strain ISR1, hits give low values
[69] = locus YPR111W, strain DBF20, hits give low values
[70] = strain NNK1, hits give low values
[71] = strain TSCII, hits give low values

Measured: normalized growth

O=C(c1cccs1)N(Cc1cccnc1)Cc1ccc(Cl)cc1Cl
inactive: [1] 0.979 | [2] 0.966 | [3] 0.961 | [4] 0.955 | [5] 0.964 | [6] 0.968 | [7] 0.961 | [8] 0.97 | [9] 0.96 | [10] 0.96 | [11] 0.94 | [12] 0.96 | [13] 0.968 | [14] 0.96 | [15] 0.934 | [16] 0.887 | [17] 0.946 | [18] 0.96 | [19] 0.97 | [20] 0.966 | [21] 0.918 | [22] 0.965 | [23] 0.92 | [24] 1.01 | [25] 0.984 | [27] 1.21 | [28] 1.07 | [29] 0.971 | [30] 0.964 | [31] 1.04 | [32] 0.939 | [33] 0.95 | [34] 0.971 | [35] 0.941 | [36] 1.1 | [37] 0.963 | [38] 0.938 | [39] 0.929 | [40] 0.969 | [41] 1.02 | [42] 1 | [43] 0.945 | [44] 0.965 | [45] 0.929 | [46] 0.966 | [47] 0.944 | [48] 0.974 | [49] 0.967 | [50] 0.947 | [51] 0.968 | [52] 1.04 | [53] 0.969 | [54] 0.957 | [55] 0.955 | [56] 0.962 | [57] 0.906 | [58] 0.929 | [59] 0.978 | [60] 0.997 | [61] 0.972 | [62] 0.927 | [63] 0.937 | [64] 0.902 | [65] 0.969 | [67] 0.965 | [68] 0.969 | [69] 0.955 | [70] 0.975 | [71] 0.966
active: [26] 1.22 [resistant] | [66] 1.15 [resistant]

CC(C)(C)C(=O)N(Cc1cccnc1)Cc1ccc(Cl)cc1Cl
inactive: [1] 0.998 | [2] 0.988 | [3] 1 | [4] 0.986 | [5] 0.995 | [6] 0.992 | [7] 0.992 | [8] 0.985 | [9] 0.982 | [10] 0.997 | [11] 0.914 | [12] 0.993 | [13] 0.991 | [14] 1 | [15] 0.948 | [16] 0.842 | [17] 0.948 | [18] 0.998 | [19] 0.996 | [20] 0.993 | [21] 0.9 | [22] 1 | [23] 0.928 | [24] 1.01 | [25] 0.936 | [26] 1.07 | [27] 1.01 | [28] 1.02 | [29] 0.935 | [30] 0.983 | [31] 1.04 | [32] 0.96 | [33] 0.909 | [34] 0.998 | [35] 0.909 | [36] 0.995 | [37] 0.973 | [38] 0.938 | [39] 0.943 | [40] 0.995 | [41] 0.99 | [42] 1.02 | [43] 0.952 | [44] 0.913 | [45] 0.907 | [46] 0.995 | [47] 0.936 | [48] 0.996 | [49] 1 | [50] 0.934 | [51] 0.997 | [52] 1.02 | [53] 1 | [54] 0.993 | [55] 0.963 | [56] 1 | [57] 0.919 | [58] 0.906 | [59] 0.988 | [60] 1.02 | [61] 0.996 | [62] 0.925 | [63] 0.917 | [64] 0.927 | [65] 0.989 | [66] 1.02 | [67] 0.995 | [68] 0.992 | [69] 0.997 | [70] 0.993 | [71] 0.996

O=S(=O)(c1ccc(Cl)cc1)N(Cc1cccnc1)Cc1ccc(Cl)cc1Cl
active: [15] 0.537 | [16] 0.469 | [17] 0.57 | [21] 0.727 | [23] 0.518 | [24] 0.543 | [26] 0.465 | [31] 0.273 | [35] 0.586 | [36] 0.46 | [41] 0.408 | [42] 0.54 | [44] 0.549 | [45] 0.673 | [47] 0.713 | [52] 0.47 | [59] 0.428 | [62] 0.478 | [63] 0.42 | [64] 0.526 | [66] 0.674
inactive: [1] 0.951 | [2] 0.966 | [3] 0.962 | [4] 0.95 | [5] 0.969 | [6] 0.968 | [7] 0.96 | [8] 0.967 | [9] 0.946 | [10] 0.929 | [11] 0.732 | [12] 0.924 | [13] 0.928 | [14] 0.938 | [18] 0.947 | [19] 0.942 | [20] 0.963 | [22] 0.94 | [25] 0.704 | [27] 0.55 | [28] 0.7 | [29] 0.583 | [30] 0.939 | [32] 0.958 | [33] 0.715 | [34] 0.949 | [37] 0.89 | [38] 0.745 | [39] 0.799 | [40] 0.941 | [43] 0.767 | [46] 0.963 | [48] 0.932 | [49] 0.959 | [50] 0.743 | [51] 0.968 | [53] 0.913 | [54] 0.961 | [55] 0.68 | [56] 0.946 | [57] 0.711 | [58] 0.787 | [60] 0.593 | [61] 0.96 | [65] 0.949 | [67] 0.952 | [68] 0.962 | [69] 0.975 | [70] 0.948 | [71] 0.927
